Activity calls are given as the source filed them. Entries that show only a call come without a potency. Calls follow the shape of the dose curve; as a rule, active = well fitted activation curve with a large enough effect; inconclusive = small, poorly fitted or top-dose-only effect; inactive = no such curve, though single readings can be large or run the other way.
Potency is read from the fitted curve at half-maximal effect.

This experiment deals with Cytochrome P450 3A4 (Homo sapiens) (UniProt P08684). Put plainly: qHTS Assay for Activators of Cytochrome P450 3A4 (AID 885). Also: nearly all actives have a fitted effect of over 65% in size. Conditions: recombinant CYP3A4, Luciferin-PPXE luminescence, 60 min; series mostly up to 57.1 µM. On the procedure: NIH Molecular Libraries Screening Centers Network [MLSCN]
Sequence of Cytochrome P450 3A4 (Homo sapiens) (P08684 whole entry, looked up): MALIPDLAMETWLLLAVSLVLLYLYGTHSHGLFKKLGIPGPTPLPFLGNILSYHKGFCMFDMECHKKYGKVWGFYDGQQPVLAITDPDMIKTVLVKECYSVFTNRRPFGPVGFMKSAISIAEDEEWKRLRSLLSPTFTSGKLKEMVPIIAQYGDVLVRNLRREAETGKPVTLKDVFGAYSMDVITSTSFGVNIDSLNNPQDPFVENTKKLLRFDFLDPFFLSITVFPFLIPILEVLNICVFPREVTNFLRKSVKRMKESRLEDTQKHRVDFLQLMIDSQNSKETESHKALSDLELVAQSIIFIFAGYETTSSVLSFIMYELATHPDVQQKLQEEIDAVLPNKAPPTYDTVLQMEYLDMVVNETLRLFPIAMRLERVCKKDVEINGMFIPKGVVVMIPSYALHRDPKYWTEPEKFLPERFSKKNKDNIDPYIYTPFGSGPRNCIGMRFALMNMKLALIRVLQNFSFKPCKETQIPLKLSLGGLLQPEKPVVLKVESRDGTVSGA
NIH Chemical Genomics Center [NCGC]
The P450 gene superfamily is involved in the metabolism and clearance of xenobiotics. This assay used human CYP3A4 to measure the dealkylation of luciferin-6' phenylpiperazinylyl (Luciferin-PPXE; […]) to luciferin. The luciferin is then measured by luminescence after the addition of a luciferase detection reagent. Luciferin-PPXE concentration in the assay was equal to its KM for CYP3A4. Inhibitors and some substrates limit the production of luciferin, and decrease measured luminescence; activators increase the production of luciferin and luminescence.
NCGC Assay Protocol Summary:
Two uL of enzyme and substrate mix (final concentrations: 20nM CYP3A4, 25uM Luciferin-PPXE, 200mM KPO4) were dispensed into a white, solid bottom 1536-well microtiter plate. 23nL of compound was transferred by a pin tool. The plate was incubated at RT for 10 min. Two uL of an NADPH regeneration solution (Promega supplied reagent) was dispensed and the reaction was allowed to continue for 60 min at RT. Then the reaction was stopped by reconstituted luciferin detection buffer. After another 20 min of incubation the plate was read on the ViewLux (Perkin Elmer) at 60 sec exposure and 2x2 binning. This protocol was carried out with Promega-Glo reagents and further information can be found at http://www.promega.com/tbs/tb325/tb325.pdf. Data were normalized to the to AC100 inhibition (57 uM ketoconazole).
Keywords: P450, CYP2D6, Luciferase, MLSMR, MLSCN, NIH Roadmap, qHTS, NCGC
In general terms: qHTS replaces the single test concentration by a dilution series.
Turning to `O=c1c(-c2ccc(Cl)cc2)nc2cncnc2n1Cc1ccc(F)cc1`, the Potency entry was “inactive”.
As for `N#Cc1cccc(-c2nccc(-n3ccnc3)n2)c1`, the Potency entry is “inactive”.
In the case of `C=C[C@](C)(O)CCC1C(=C)CC(OC(C)=O)C2C(C)(C)CCCC12C` (stereo not given in full), the Potency result is “inactive”.
For `Cn1cc(-c2nc3cnc(N4CCNCC4)nc3n(-c3ccccc3)c2=O)c2ccccc21`, the Potency entry is “inactive”.
As to `CS(=O)(=O)Nc1cccc(-c2nc(NCCN3CCOCC3)c3ccccc3n2)c1`, the Potency entry is “inactive”.
In the case of `COc1ccc2[nH]cc(CCNc3ncnc4ccc(-c5ccccc5CN(C)C)cc34)c2c1`, the Potency entry was “inactive”.
Consider `CN(C)Cc1ccccc1-c1cncnc1NCc1cccs1`, for which the Potency entry was “inactive”.
In the case of `COc1ccc(-n2c(=O)c(C)nc3cnc(N4CCOCC4)nc32)cc1`, the Potency result is “inactive”.
For `O=c1ccc2cc(O)c(O)cc2o1`, the Potency entry is “inactive”.
Take `CCNc1ncc2nc(-c3ccccc3)c(=O)n(CCOC)c2n1`: the Potency entry is “inactive”.
The result for `Cc1cnc(CNc2ncncc2-c2ccc3c(c2)OCO3)cn1` reads “inactive”; that for `CCCC[P+](CCCC)(CCCC)Cc1ccc(NC(=O)[C@@H](Cc2ccc3ccccc3c2)NC(=NC2CCCCC2)NC2CCCCC2)cc1`, “inactive”; that for `COc1ccc2[nH]cc(CCNc3ccnc(-c4cccc(NS(C)(=O)=O)c4)n3)c2c1`, “inactive”.
Turning to `O=C(Nc1cccc(F)c1)N1CC[C@@]2(CCCN(C(=O)c3cc(C(F)(F)F)cc(C(F)(F)F)c3)C2)C1`, the Potency result was “inactive”.
`COc1ccc2[nH]cc(CCNc3cc(-c4cccnc4)ncn3)c2c1`: the Potency entry was “inactive”.
For `CCCCCN(CCCCC)C(=O)[C@H](CCC(=O)O)NC(=O)c1ccc(Cl)c(Cl)c1`, the Potency result was “inactive”.
As to `CN(C)Cc1ccccc1-c1cc(NCc2cccs2)ncn1`, the Potency entry was “inactive”.
For `COc1ccc(C(=O)N2CCC3(CCCN(Cc4ccccc4OC)C3)CC2)cc1`, the Potency result was “inactive”.
In the case of `N#Cc1cccc(NC(=O)N2CCCC3(CCN(C(=O)c4cc(C(F)(F)F)cc(C(F)(F)F)c4)CC3)C2)c1`, the Potency entry is “inactive”.
The result for `COc1cccc(Cn2c(=O)c(-c3ccc(Cl)cc3)nc3cnc(N4CCN(C)CC4)nc32)c1` reads 15.8 µM (active).
Then `COc1ccccc1CNc1nc(-c2cccc(C#N)c2)nc2ccccc12`, with “inactive”; and `O=C(c1ccco1)N1CCC2(CCCN(Cc3ccccc3)C2)CC1`, with “inactive”.
As to `COc1ccc(-n2c(=O)c(-c3cn(C)c4ccccc34)nc3cncnc32)cc1`, the Potency entry is “inactive”.
Then `O=C(Oc1ccccc1)N1CCC[C@@]2(CCN(c3ccncc3)C2)C1`, with “inactive”.
`COc1ccc2[nH]cc(CCNc3ccnc(-c4ccc(C(=O)N(C)C)cc4)n3)c2c1`: the Potency result was “inactive”.
Regarding `COc1ccc(CNc2ccnc(-c3ccc(C(=O)N(C)C)cc3)n2)c(OC)c1`, the Potency entry is “inactive”.
In the case of `Cn1cccc1C(=O)N1CCC[C@@]2(CCN(C(c3ccccc3)c3ccccc3)C2)C1`, the Potency result is “inactive”.
As to `COC(=O)c1c(OC)cc2c(c1C)Oc1c(Cl)c(O)c(Cl)c(C)c1C(=O)O2`, the Potency entry is “inactive”.
The result for `CNc1nc(-c2cccnc2)nc2ccccc12` reads “inactive”.
Then `CN(C)C(=O)c1ccc(-c2nccc(Nc3ccc(F)cc3)n2)cc1`, with “inactive”.
Turning to `COc1ccc(Oc2ncc3nc(CCc4ccccc4)c(=O)n(C)c3n2)cc1`, the Potency entry was “inactive”.
Turning to `COc1ccccc1CNc1ncncc1-c1cccc(NS(C)(=O)=O)c1`, the Potency result is “inactive”.
Turning to `CN(C)C(=O)c1ccc(-c2cncnc2NCc2cccnc2)cc1`, the Potency result was “inactive”.
The result for `O=C(c1cccc(F)c1)N1CCC2(CCCN(c3cccc(-c4ccccc4)c3)C2)CC1` reads “inactive”.
Turning to `CN(C)c1ccc(-c2nc(NCCc3cnc[nH]3)c3ccccc3n2)cc1`, the Potency result is “inactive”.
On to `CN(C)C(=O)c1ccc(-c2ccc3ncnc(NCc4ccccc4)c3c2)cc1`, for which the Potency entry was “inactive”.
Regarding `CCNc1ncc2nc(-c3cccc(C#N)c3)c(=O)n(CCC#N)c2n1`, the Potency result was “inactive”.
Regarding `O=C(c1cnccn1)N1CCC2(CC1)CCN(c1ncccn1)CC2`, the Potency was 7.94 µM (active).
The result for `CS(=O)(=O)N1CCC2(CC1)CN(C(c1ccccc1)c1ccccc1)C2` reads 15.8 µM (active).
As to `Cn1cccc1C(=O)N1CCC2(CCCN(c3ccccn3)C2)CC1`, the Potency entry is “inactive”.

The record behind these values is PubChem BioAssay (NCATS).
